The values that follow come from PubChem BioAssay (EPA / NIEHS).

The term AC50 denotes the midpoint of the concentration-response curve, whichever way the signal moves.

Inconclusive results are not listed. The source made the active and inactive calls. The calls were made as follows, unless noted: active = hit-call score of the fitted dose curve at least 0.9, where 1 is the maximum; inactive = score below 0.9.

The nature of test [1]: ATG_TAL_CIS: Attagene CIS-FACTORIAL HepG2 Assay for human TAL Basal Promoter (AID 2282966).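 Also: background control endpoint measuring basal TAL promoter reporter mRNA not a specific factor.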 The following applies: HepG2 Attagene cis-factorial TAL promoter reporter; actives raise or lower the signal. In outline: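 Basal-promoter background-control endpoint from a multiplexed HepG2 reporter panel. Cells were exposed 24 h, then reporter mRNA was read by RT-PCR/CE fluorescence and fitted in both directions relative to DMSO.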

A short description of test [2]: ATG_TGFb_CIS: Attagene CIS-FACTORIAL HepG2 Assay for human Transforming Growth Factor (TGF) (AID 2282967). As to conditions: HepG2 Attagene CIS TGFb reporter, mRNA transcription; actives raise or lower the signal. In short, it runs like this: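 Transient MRTU transfection of HepG2 (FuGene 6). Dose 24 h. TriZol RNA, oligo(dT) RT, PCR, 6-FAM primer extension, HpaI cut, CE. Bidirectional fit, DMSO = baseline.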

Test [3] in a line: ATG_VDRE_CIS: Attagene CIS-FACTORIAL HepG2 Assay for human Vitamin D Receptor Element (VDRE) (AID 2282968). The following applies: HepG2 VDRE cis-reporter transcription, actives raise or lower the signal. In short, it runs like this:
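Compounds were applied for 24 h to HepG2 cells transfected with promoter-regulated reporter units. Total RNA was reverse-transcribed, and reporter amplicons were fluorescently labelled and sized by capillary electrophoresis.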

The target in test [4] is X-box-binding protein 1 (Homo sapiens) (UniProt P17861). Description: ATG_Xbp1_CIS: Attagene CIS-FACTORIAL HepG2 Assay for human X-box Binding Protein 1 (XBP1) (AID 2282972). As to conditions: HepG2 XBP1 cis-element reporter, Attagene multiplex; actives raise or lower the signal. In outline: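 Multiplexed cis-reporter readout in transfected HepG2 liver cells. Exposure lasted 24 hours. Activity in either direction was fitted against DMSO as negative control and baseline.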

Test [5] deals with Glucocorticoid receptor (Homo sapiens) (UniProt P04150). In words: ATG_GR_TRANS: Attagene TRANS-FACTORIAL HepG2 Assay for human Glucocorticoid Receptor (GR) (AID 2282978; active = hit-call score of the fitted dose curve at least 0.9, where 1 is the maximum;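 also: activators score as hits since higher reporter transcript over DMSO is fitted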). The following applies: HepG2 Attagene TRANS GR reporter, mRNA transcription. In outline:
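Multiplexed TRANS reporter system, HepG2; 24 h exposure; RNA → oligo(dT) RT → reporter-specific PCR → 6-FAM primer extension → HpaI cut → CE fluorescence. Gain-of-signal vs DMSO.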

Test [6] concerns the target Bile acid receptor (Homo sapiens) (UniProt Q96RI1). In words: ATG_FXR_TRANS: Attagene TRANS-FACTORIAL HepG2 Assay for Farnesoid X Receptor (FXR) (AID 2282979; active = hit-call score of the fitted dose curve at least 0.9, where 1 is the maximum;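 also: hits raise reporter mRNA above DMSO so AC50 marks FXR activation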). As to conditions: HepG2 Attagene TRANS FXR-GAL4 reporter transcription. In short, it runs like this: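 HepG2 cells were transiently transfected with GAL4-UAS reporters driven by chimeric NR-Gal4 proteins and dosed for 24 h. Reporter mRNA was quantified by RT-PCR, fluorescent labelling, HpaI digestion and capillary electrophoresis, with gain of signal scored versus DMSO.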

In test [7] the target is Oxysterols receptor LXR-alpha (Homo sapiens) (UniProt Q13133). In words: ATG_LXRa_TRANS: Attagene TRANS-FACTORIAL HepG2 Assay for human Liver X Receptor alpha (LXRa) (AID 2282980; active = hit-call score of the fitted dose curve at least 0.9, where 1 is the maximum). As to conditions: HepG2 Attagene TRANS reporter, LXRa transactivation. In short, it runs like this: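 HepG2 cells transiently transfected with GAL4-UAS reporter units for chimeric NR-Gal4 proteins, exposed to chemicals for 24 h. Reporter mRNA quantified by RT-PCR and capillary electrophoresis; gain of signal fitted relative to DMSO.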

The nature of test [8]: ATG_M_06_TRANS: Attagene TRANS-FACTORIAL HepG2 Assay for M06 Transcription Factor (Internal Marker) (AID 2282983; active = hit-call score of the fitted dose curve at least 0.9, where 1 is the maximum). The following applies: HepG2 Attagene TRANS M06 internal marker reporter. In short, it runs like this:
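mRNA levels of a reporter transcript, quantified as FAM fluorescence on capillary electrophoresis, served as readout. HepG2 cells expressing exogenous GAL4-chimera reporter constructs were exposed for 24 h. Gain of signal over DMSO was evaluated.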

The nature of test [9]: ATG_M_32_TRANS: Attagene TRANS-FACTORIAL HepG2 Assay for M32 Transcription Factor (Internal Marker) (AID 2282984; active = hit-call score of the fitted dose curve at least 0.9, where 1 is the maximum). As to conditions: HepG2 Attagene TRANS M32 internal marker reporter. In outline: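 Internal-marker readout from a multiplexed transcription reporter panel. HepG2 cells were transfected with GAL4-UAS reporter units, treated 24 hours, and reporter transcript levels determined by fluorescence after RT-PCR and capillary separation.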

Test [10] deals with Transcriptional activator Myb (Homo sapiens) (UniProt P10242). Description: ATG_Myb_CIS: Attagene CIS-FACTORIAL HepG2 Assay for human Myeloblastosis (Myb) Proto-Oncogene Transcription Factor (AID 2282986). The following applies: HepG2 Attagene CIS-FACTORIAL Myb reporter transcription; actives raise or lower the signal. In outline:
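Endogenous transcription factor activity at a Myb-responsive cis element is reported in human liver HepG2 cells after 24 h chemical treatment. Reporter mRNA is detected by RT-PCR and capillary electrophoresis fluorescence, with DMSO as baseline.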

In test [11] the target is Oxysterols receptor LXR-beta (Homo sapiens) (UniProt P55055). In words: ATG_LXRb_TRANS: Attagene TRANS-FACTORIAL HepG2 Assay for human Liver X Receptor beta (LXRb) (AID 2282981; active = hit-call score of the fitted dose curve at least 0.9, where 1 is the maximum). The following applies: HepG2 Attagene TRANS GAL4-LXRb reporter, mRNA. In short, it runs like this: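 Multiplexed reporter assay, HepG2, 24 h dosing. Fluorescence of labelled RT-PCR products after capillary electrophoresis gives transcript level; positive fitting direction relative to DMSO.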

Test [12] deals with Hepatocyte nuclear factor 4-alpha (Homo sapiens) (UniProt P41235). Description: ATG_HNF4a_TRANS: Attagene TRANS-FACTORIAL HepG2 Assay for human Hepatocyte Nuclear Factor 4 alpha (HNF4a) (AID 2282982; active = hit-call score of the fitted dose curve at least 0.9, where 1 is the maximum). The following applies: HepG2 HNF4a transactivation reporter, mRNA readout. In outline: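 Endpoint reflects transcriptional activation of a GAL4-UAS reporter by an HNF4a-GAL4 chimera in transfected HepG2 cells, 24 h post-dosing. Fluorescence from RT-PCR products separated by capillary electrophoresis; DMSO baseline.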

In test [13] the target is Nuclear receptor subfamily 4 group A member 2 (Homo sapiens) (UniProt P43354). In words: ATG_NURR1_TRANS: Attagene TRANS-FACTORIAL HepG2 Assay for human Nuclear Receptor Related Protein 1 (NURR1) (AID 2282985; active = hit-call score of the fitted dose curve at least 0.9, where 1 is the maximum). As to conditions: HepG2 Attagene TRANS reporter, mRNA readout. In short, it runs like this:
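Endpoint: reporter mRNA increase relative to DMSO. HepG2 cells transfected with reporter units, treated 24 h; RNA processed by RT-PCR, labelling, HpaI digestion and capillary electrophoresis.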

The target in test [14] is Nuclear respiratory factor 1 (Homo sapiens) (UniProt Q16656). Description: ATG_NRF1_CIS: Attagene CIS-FACTORIAL HepG2 Assay for human Nuclear Respiratory Factor 1 (NRF1) Orphan Gene (AID 2282987). The following applies: HepG2 NRF1 cis-element reporter, Attagene multiplex; actives raise or lower the signal. In outline: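 Human hepatoma HepG2 cells carrying transfected promoter-regulated reporter units were incubated with test chemicals for 24 h. Reporter transcripts were measured by RT-PCR plus capillary electrophoresis, and endpoints derived by bidirectional fitting with DMSO as baseline.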

Test [15] in a line: ATG_M_19_TRANS: Attagene TRANS-FACTORIAL HepG2 Assay for M19 Transcription Factor (Internal Marker) (AID 2282974; active = hit-call score of the fitted dose curve at least 0.9, where 1 is the maximum). As to conditions: HepG2 Attagene TRANS-FACTORIAL M19 internal marker reporter. In short, it runs like this: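 After transfection of HepG2 with GAL4-UAS-driven reporter constructs, cells are dosed for 24 h. Total RNA is reverse-transcribed, reporter sequences PCR-amplified and labelled, then HpaI-digested and sized by capillary electrophoresis.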

Test [16] deals with Estrogen-related receptor gamma (Homo sapiens) (UniProt P62508). In words: ATG_ERRg_TRANS: Attagene TRANS-FACTORIAL HepG2 Assay for human Estrogen-Related Receptor gamma (ERRg) (AID 2282977; active = hit-call score of the fitted dose curve at least 0.9, where 1 is the maximum;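 also: hits increase reporter signal over DMSO so potencies reflect activators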). As to conditions: HepG2 Attagene TRANS reporter, ERRg transactivation. In short, it runs like this: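 Exogenous NR-Gal4 chimera activity measured as reporter transcript induction after 24 h in transiently transfected HepG2 cells. RNA reverse-transcribed, PCR-amplified, 6-FAM-labelled and resolved by capillary electrophoresis; increase over DMSO baseline.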

Test [17] can be described thus: ATG_GAL4_TRANS: Attagene TRANS-FACTORIAL HepG2 Assay for GAL4 (Internal Marker) (AID 2282976; active = hit-call score of the fitted dose curve at least 0.9, where 1 is the maximum). As to conditions: HepG2 Attagene TRANS GAL4 internal marker reporter. In outline: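 Background-control readout: GAL4-UAS reporter transcript in transiently transfected HepG2 cells after 24 h compound exposure. Measured by RT-PCR, 6-FAM primer extension, HpaI digest and capillary electrophoresis; gain-of-signal fit versus DMSO.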

Glucocorticoid receptor (Homo sapiens), sequence (P04150 whole entry, looked up): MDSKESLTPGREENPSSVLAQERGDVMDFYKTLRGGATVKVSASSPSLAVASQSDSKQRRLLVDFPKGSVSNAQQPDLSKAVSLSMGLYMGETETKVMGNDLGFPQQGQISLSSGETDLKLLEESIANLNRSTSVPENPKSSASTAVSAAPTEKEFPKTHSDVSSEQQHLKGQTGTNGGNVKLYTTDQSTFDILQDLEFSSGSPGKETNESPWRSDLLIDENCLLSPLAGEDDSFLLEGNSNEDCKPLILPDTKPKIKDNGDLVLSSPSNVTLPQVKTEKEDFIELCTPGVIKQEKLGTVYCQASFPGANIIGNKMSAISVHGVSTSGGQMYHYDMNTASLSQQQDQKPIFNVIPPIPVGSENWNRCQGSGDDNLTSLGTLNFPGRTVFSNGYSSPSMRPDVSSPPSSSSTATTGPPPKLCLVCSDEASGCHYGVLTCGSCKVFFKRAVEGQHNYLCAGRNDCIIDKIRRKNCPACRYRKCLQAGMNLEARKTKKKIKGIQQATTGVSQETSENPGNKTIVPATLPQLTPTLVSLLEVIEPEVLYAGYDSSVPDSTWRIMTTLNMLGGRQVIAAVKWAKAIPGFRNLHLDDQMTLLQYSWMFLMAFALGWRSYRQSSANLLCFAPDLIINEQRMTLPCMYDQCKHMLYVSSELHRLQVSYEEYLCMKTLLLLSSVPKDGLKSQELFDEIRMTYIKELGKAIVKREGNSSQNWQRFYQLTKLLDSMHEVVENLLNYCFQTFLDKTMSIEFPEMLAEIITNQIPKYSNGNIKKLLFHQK
Oxysterols receptor LXR-beta (Homo sapiens), sequence (P55055 whole entry, looked up, the tested form may be a part): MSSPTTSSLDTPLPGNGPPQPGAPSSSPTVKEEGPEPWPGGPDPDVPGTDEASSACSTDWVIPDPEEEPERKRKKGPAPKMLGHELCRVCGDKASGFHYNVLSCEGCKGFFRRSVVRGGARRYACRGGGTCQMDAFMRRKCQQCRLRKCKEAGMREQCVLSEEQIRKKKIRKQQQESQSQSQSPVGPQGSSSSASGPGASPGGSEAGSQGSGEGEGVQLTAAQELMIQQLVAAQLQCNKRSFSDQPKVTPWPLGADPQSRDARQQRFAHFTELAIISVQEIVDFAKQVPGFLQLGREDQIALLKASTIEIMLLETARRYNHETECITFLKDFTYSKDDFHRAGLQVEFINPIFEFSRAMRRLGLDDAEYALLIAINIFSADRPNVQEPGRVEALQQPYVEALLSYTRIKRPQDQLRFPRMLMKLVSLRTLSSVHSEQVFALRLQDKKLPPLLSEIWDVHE
Hepatocyte nuclear factor 4-alpha (Homo sapiens), sequence (P41235 whole entry, looked up, the tested form may be a part): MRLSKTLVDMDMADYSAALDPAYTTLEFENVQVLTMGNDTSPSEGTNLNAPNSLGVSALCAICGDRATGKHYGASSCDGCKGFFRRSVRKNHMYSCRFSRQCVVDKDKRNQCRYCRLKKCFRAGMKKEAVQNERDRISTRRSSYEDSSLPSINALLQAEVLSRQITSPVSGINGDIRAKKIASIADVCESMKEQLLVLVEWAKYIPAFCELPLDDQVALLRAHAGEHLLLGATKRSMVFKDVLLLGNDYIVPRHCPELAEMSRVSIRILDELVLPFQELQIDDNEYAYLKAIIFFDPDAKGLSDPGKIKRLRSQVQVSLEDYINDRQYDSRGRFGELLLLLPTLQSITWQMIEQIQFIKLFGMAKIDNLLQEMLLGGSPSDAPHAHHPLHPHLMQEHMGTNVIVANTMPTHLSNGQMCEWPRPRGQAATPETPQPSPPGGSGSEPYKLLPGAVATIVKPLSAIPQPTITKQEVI
X-box-binding protein 1 (Homo sapiens), sequence (P17861 whole entry, looked up): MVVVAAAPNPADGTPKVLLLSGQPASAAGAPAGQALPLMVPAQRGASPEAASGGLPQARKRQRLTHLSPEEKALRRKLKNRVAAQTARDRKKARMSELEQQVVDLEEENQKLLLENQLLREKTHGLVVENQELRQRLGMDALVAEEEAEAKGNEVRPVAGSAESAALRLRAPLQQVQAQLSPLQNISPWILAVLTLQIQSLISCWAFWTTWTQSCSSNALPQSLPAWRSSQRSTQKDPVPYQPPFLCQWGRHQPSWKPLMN
Transcriptional activator Myb (Homo sapiens), sequence (P10242 whole entry, looked up): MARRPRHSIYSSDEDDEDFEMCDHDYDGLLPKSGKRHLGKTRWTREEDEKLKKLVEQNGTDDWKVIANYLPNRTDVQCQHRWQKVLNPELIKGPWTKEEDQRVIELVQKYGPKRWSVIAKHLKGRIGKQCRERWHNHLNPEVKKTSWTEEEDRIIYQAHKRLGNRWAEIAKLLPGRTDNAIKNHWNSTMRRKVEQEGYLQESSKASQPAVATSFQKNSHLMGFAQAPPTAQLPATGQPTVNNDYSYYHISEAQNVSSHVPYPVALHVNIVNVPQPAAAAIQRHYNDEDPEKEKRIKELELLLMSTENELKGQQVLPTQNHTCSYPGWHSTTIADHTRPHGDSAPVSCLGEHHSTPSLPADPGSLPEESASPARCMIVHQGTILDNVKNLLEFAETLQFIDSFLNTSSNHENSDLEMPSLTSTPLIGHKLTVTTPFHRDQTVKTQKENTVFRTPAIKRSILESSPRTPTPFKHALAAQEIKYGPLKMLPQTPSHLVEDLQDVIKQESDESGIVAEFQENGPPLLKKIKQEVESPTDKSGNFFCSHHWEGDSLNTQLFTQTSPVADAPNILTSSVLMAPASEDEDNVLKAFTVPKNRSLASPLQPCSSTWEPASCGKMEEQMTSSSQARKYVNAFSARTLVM
Oxysterols receptor LXR-alpha (Homo sapiens), sequence (Q13133 whole entry, looked up, the tested form may be a part): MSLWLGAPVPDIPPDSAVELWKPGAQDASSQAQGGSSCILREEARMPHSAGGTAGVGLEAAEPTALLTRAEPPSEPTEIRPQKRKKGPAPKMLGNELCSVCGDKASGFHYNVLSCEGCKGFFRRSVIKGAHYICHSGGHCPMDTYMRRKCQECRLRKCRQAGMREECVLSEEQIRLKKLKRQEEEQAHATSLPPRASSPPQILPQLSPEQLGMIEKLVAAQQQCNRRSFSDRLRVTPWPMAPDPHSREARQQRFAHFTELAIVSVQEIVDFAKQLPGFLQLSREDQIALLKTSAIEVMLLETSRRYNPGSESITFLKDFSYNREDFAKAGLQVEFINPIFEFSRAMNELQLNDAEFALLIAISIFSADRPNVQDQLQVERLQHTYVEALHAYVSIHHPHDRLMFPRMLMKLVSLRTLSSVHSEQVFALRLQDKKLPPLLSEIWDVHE
Nuclear receptor subfamily 4 group A member 2 (Homo sapiens), sequence (P43354 whole entry, looked up): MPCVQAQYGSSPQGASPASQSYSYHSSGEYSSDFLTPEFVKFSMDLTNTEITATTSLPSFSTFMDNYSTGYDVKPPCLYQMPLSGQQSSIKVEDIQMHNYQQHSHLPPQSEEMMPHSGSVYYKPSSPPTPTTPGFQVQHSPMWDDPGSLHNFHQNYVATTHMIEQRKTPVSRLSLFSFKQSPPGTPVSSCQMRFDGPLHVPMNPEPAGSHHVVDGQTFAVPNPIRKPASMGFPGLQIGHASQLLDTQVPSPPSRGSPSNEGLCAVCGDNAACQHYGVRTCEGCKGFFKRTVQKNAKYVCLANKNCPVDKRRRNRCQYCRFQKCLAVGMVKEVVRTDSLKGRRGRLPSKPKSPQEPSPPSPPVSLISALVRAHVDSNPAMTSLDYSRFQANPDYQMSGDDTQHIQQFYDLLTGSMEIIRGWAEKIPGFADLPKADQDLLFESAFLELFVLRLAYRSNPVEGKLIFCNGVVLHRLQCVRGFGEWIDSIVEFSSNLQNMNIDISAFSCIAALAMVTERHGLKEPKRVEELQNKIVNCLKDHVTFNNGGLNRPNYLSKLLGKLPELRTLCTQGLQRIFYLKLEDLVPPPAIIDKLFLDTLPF
Nuclear respiratory factor 1 (Homo sapiens), sequence (Q16656 whole entry, looked up): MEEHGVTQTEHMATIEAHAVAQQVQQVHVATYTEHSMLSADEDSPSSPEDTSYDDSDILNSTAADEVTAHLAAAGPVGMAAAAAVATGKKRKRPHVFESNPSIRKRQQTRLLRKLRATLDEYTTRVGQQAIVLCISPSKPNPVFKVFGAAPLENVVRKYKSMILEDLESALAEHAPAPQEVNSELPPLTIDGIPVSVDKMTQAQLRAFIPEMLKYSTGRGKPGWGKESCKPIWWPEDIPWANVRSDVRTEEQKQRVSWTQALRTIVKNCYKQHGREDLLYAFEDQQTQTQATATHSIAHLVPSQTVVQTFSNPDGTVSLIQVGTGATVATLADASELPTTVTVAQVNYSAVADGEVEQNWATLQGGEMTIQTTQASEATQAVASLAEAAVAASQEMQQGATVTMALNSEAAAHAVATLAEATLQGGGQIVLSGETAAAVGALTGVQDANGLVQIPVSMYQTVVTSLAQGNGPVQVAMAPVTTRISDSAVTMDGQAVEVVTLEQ
Bile acid receptor (Homo sapiens), sequence (Q96RI1 whole entry, looked up, the tested form may be a part): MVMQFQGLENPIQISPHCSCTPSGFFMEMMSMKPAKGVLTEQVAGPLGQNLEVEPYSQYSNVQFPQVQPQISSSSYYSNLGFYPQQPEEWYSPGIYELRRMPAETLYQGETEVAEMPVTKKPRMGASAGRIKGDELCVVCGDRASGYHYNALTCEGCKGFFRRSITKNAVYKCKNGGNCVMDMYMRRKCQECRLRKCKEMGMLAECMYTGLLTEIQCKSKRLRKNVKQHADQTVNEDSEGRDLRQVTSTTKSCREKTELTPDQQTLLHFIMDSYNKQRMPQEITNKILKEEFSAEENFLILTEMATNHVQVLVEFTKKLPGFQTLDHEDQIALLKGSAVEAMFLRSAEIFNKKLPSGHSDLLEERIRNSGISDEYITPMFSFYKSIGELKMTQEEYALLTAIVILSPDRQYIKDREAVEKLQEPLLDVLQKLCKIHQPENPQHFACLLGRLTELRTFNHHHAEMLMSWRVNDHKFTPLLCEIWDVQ

For the molecule `C=C[C@](C)(O)CC[C@@H]1[C@@]2(C)CCCC(C)(C)[C@@H]2CC[C@@]1(C)O`, the molecule was classed as inactive in test [1], in [2], in test [3], in test [4], in [5] and in test [6]. Further, the outcome in [7], in test [8], in test [9] and in [10] was inactive.

For the molecule `O=C1Nc2ccccc2C1(c1ccc(O)cc1)c1ccc(O)cc1`, the outcome in test [1], in test [2], in test [5], in test [11], in test [8] and in test [9] was inactive. In test [10], the outcome was inactive. Also, the AC50 in [3] was 17.8 µM (active); in test [4] it was 48.8 µM (active); in test [6], 10.5 µM (active).

With `COc1ccc(-c2coc3cc(O)ccc3c2=O)cc1`, the call in [1], in test [2], in [3], in test [4], in [5] and in test [7] was inactive. The molecule was classed as inactive in test [11], in [12], in [8], in test [9], in [13] and in test [10]. For the same molecule, in test [14], the molecule was called inactive.

As to `CN(C)c1ccc(N=Nc2ccccc2C(=O)O)cc1`, the molecule was called inactive in test [1], in test [2], in test [11], in test [8], in test [9] and in test [13]. Also, the molecule was called inactive in [14]. Moreover, the AC50 in test [3] was 16.4 µM (active); in test [4], 9.33 µM (active); in test [10], 25.3 µM (active).

For `CC1(C)S[C@@H]2[C@H](NC(=O)COc3ccccc3)C(=O)N2[C@H]1C(=O)O`, the result in test [1], in [2], in test [3], in [15], in [16] and in test [7] was inactive. Also, the call in test [12] and in test [14] was inactive.

On to `CC=CC(F)(F)C(F)(F)C(F)(F)F`, for which the outcome in [1], in test [2], in test [3], in test [4], in [16] and in test [7] was inactive. In addition, the call in test [11], in [12], in test [8], in [9], in test [13] and in test [10] was inactive. Moreover, in test [14], the molecule was called inactive.

On to `CCCC(C)CCC(C)=O` (configuration not stated), for which the outcome in test [1], in test [2], in [3], in test [4], in [17] and in test [12] was inactive. For the same molecule, the outcome in test [8], in [13], in test [10] and in [14] was inactive.

With `Cc1cccc(N)n1`, the outcome in test [1], in test [2], in test [3], in [15], in [12] and in test [8] was inactive. In addition, the call in test [10] and in test [14] was inactive.
